According to PubChem BioAssay (EPA / NIEHS):
The source made the active and inactive calls. The calls were made as follows: active = hit-call score of the fitted dose curve at least 0.9, where 1 is the maximum; inactive = score below 0.9.

Assay: CEETOX_H295R_CORTIC: CeeTox H295R High-throughput Steroidogenesis Assay for Corticosterone (CORTIC) (AID 2283437);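 also: corticosterone secreted into medium quantified by mass spectrometry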
Conditions: actives raise or lower the signal
Protocol: CEETOX_H295R is a cell-based, multiplexed-readout assay that uses H295R, a human adrenal gland cell line, with measurements taken at 48 hours after chemical dosing in a 96-well plate.CEETOX_H295R_CORTIC is one of 23 assay component(s) measured or calculated from the CEETOX_H295R assay. It is designed to make measurements of hormone induction, a form of inducible reporter, as detected with absorbance signals by HPLC-MS-MS technology.Data from the assay component CEETOX_H295R_CORTIC was analyzed into 1 assay endpoint. This assay endpoint, CEETOX_H295R_CORTIC, was analyzed with bidirectional fitting relative to DMSO as the negative control and baseline of activity. Using a type of inducible reporter, gain or loss-of-signal activity using HPLC-MS-MS was used to understand synthesis of Corticosterone in H295R cell line at 48hr of chemical exposure. To generalize the intended target to other relatable targets, this assay endpoint is annotated to the steroid hormone intended target family, where the subfamily is glucocorticoids.
Cell culture and media preparation procedures were conducted in accordance with OECD Test No. 456 guidelines, with minor modifications. H295R cells (ATCC CRL-2128) were expanded for 5 passages and frozen in batches in liquid nitrogen. Prior to the steroidogenesis assay, H295R cells were thawed and passed at least 4 times. The maximum passage was 10. Cells were maintained in a 1:1 mixture of DMEM/F12 supplemented with 5ml/L ITS+ Premix (BD Bioscience) and 12.5 ml/L Nu-Serum (BD Bioscience). After seeding cells into 96-well plates at 50-60% confluency, cells were allowed to adhere overnight. Prior to chemical testing, culture medium was replaced with 175 uL medium containing 10 uM forskolin to stimulate steroidogenesis for 48 hours. Following prestimulation, forskolin medium was replaced with medium containing test chemical solubilized in DMSO (ensuring a final concentration of 0.1% DMSO). Test chemicals were incubated for 48 hours, then the medium was removed and split into 2 vials containing approximately 75uL each, and stored at -80 C prior to hormone analysis. For steroid quantification, media samples were shipped to OpAns, LLC (Durham, NC) on dry ice, and samples were thawed to room temperature prior to liquid-liquid extraction. Steroid hormones were extracted from media samples using methyl tertbutyl ether (MTBE). An extra derivatization with dansyl chloride was included for estrogen (estrone and estradiol) detection only. Steroid hormones were separated by HPLC, eluted using a reverse phase C18 gradient with electrospray positive ionization, followed by quantification by tandem mass spectrometry (MS/MS). Data were acquired on a MassHunter Workstation Acquisition version B03.01 (Agilent Technologies, Inc.) and processed using MassHunter Quantitative Analysis for QQQ. Accuracy was determined for each hormone analyte from 3 standards to determine upper and lower limits of quantification (ULOQ and LLOQ, respectively) using a 7-point standard curve. Precision and accuracy of the extraction and quantification methods were calculated as the percent relative standard deviation (%RSD) of the spiked standards and percent spiked standard recovered, respectively. […] Test medium was removed following chemical exposure, and cell viability was evaluated in the same wells by MTT. MTT procedures were as follows: after removal of test medium, 500 uL of 0.5 mg/ml of 3-[4,5-dimethylthiazol-2-y]2,5-diphenyltetrazoliumbromide solution was added to the cells. Following a 4-hour incubation at 37 C and 5% CO2 to allow formazan-crystal formation, the MTT solution was removed and blue formazan salt crystals were solubilized using 500uL anhydrous isopropanol with shaking for 20 minutes. Absorbance was read at 570 and 650nm using a Packard Fusion microplate reader. Background correction of absorbance units was used to determine percent change relative to controls. […]
In the case of CCOP(=S)(OCC)SCSP(=S)(OCC)OCC, the outcome is reported as “inactive”.
In the case of C=CC(=O)N(C)C, the outcome is reported as “inactive”.
With CC12CC1(C)C(=O)N(c1cc(Cl)cc(Cl)c1)C2=O (centres undefined) the AC50 was 14.1 µM (active).
With Nc1ccc(-c2ccc(N)c(Cl)c2)cc1Cl the outcome was “inactive”.
With O=C(Nc1ccc2[nH]ccc2c1)c1cc2cc(F)ccc2n1Cc1cccc(F)c1 the outcome was “inactive”.
For CCOP(=S)(OCC)SCCS(=O)(=O)CC, the outcome was “inactive”.
In the case of C[C@]12CC[C@H](O)CC1=CC[C@@H]1[C@@H]2CC[C@]2(C)C(=O)CC[C@@H]12, the outcome is reported as “inactive”.
With CCOP(=S)(OCC)Oc1nc(Cl)c(Cl)cc1Cl the outcome was “inactive”.
For Oc1ccc(-c2ccccc2)cc1, the AC50 was 14 µM (active).
With CN(CCCC(=O)c1cccnc1)N=O the outcome was “inactive”.
For CCCCCCCCC(=O)NCc1ccc(O)c(OC)c1, the outcome was “inactive”.
With O=C(Cc1ccccc1)c1ccccc1 the outcome was “inactive”.
With C1CCC(NC2CCCCC2)CC1 the outcome was “inactive”.
In the case of Fc1ccc(C2(Cn3cncn3)OC2c2ccccc2Cl)cc1 (centres undefined), the outcome is reported as “inactive”.
